Results: PubChem BioAssay (NCATS)
“And” between values parts separate entries of the source, which are not always exact repeats. Equal values may be shown once. Inconclusive results are not listed. The source made the active and inactive calls. Unless noted, the call rests on the fitted dose curve; in most records, active means well fitted curve in the direction sought with a large enough effect; inconclusive means small, poorly fitted or top-dose-only effect, or another doubt; inactive means no such curve, though single readings can be large; an effect the other way counts as inactive or inconclusive.

Key:
[1] = Cell Viability - H-4-II-E (AID 543);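 further: cells exposed to compound for 40 hours; nearly all actives have a fitted effect of over 35% in size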; further: potency means the concentration at half of the fitted maximal effect
Outline: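 CellTiter-Glo luminescence (intracellular ATP) measured after 40 h compound exposure at 37 °C in H-4-II-E rat hepatoma cells seeded at 1500/well. Values are AC50s fitted with the standard Hill equation.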

[2] = Cell Viability - SH-SY5Y (AID 544); details: SH-SY5Y neuroblastoma cell viability; viability change, negative = cytotoxic: at 92.2 µM (top of the series);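 further: cells exposed to compound for 40 hours; 0% = DMSO alone and -100% = 100 µM tamoxifen; nearly all actives have a fitted effect of over 55% in size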
Outline: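 Cytotoxicity measured via ATP-dependent luciferase luminescence (CellTiter-Glo) following 40 h, 37 °C exposure of 1500 SH-SY5Y cells per well. Concentration-response data were fitted with the standard Hill equation to give AC50.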

[3] = Cell Viability - LYMP2-001 (AID 921);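 further: 0% = DMSO only and full inhibition = tetraoctylammonium bromide control wells; nearly all actives have a fitted effect of over 70% in size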
Outline: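 Steps: seed 2500 lymphoblastoid cells/well; 5 hr, 37 C; add compound; 24 hr, 37 C; CellTiter-Glo reagent, 30 min room temperature; read luminescence. Concentration-response modeled by Hill equation for AC50.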

[4] = Cell Viability - LYMP2-015 (AID 971);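 further: 0% = DMSO only and full effect = 92 µM tetraoctylammonium bromide; nearly all actives have a fitted effect of over 55% in size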
Outline: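 Cytotoxicity readout: decrease in intracellular ATP (CellTiter-Glo luminescence) in 2500 LYMP2-015 lymphoblastoid cells/well after 24 h compound exposure at 37 C. Concentration-response data fitted with the standard Hill equation to give AC50.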

[5] = Cell Viability - LYMP2-017 (AID 972); further: on the % scale 0 is the no-effect control and ±100 the full control effect; nearly all actives have a fitted effect of over 55% in size
Outline: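 CellTiter-Glo luminescence (cellular ATP, 30 min RT) measured cytotoxicity after 24 hr compound treatment at 37 C. Cells were a human lymphoblastoid line, LYMP2-017, plated at 2500/well and incubated 5 hr first; concentration-response fitted with Hill equation for AC50.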

[6] = Cell Viability - LYMP2-021 (AID 974); further: on the % scale 0 is the no-effect control and ±100 the full control effect; nearly all actives have a fitted effect of over 55% in size
Outline: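 AC50 values come from Hill-equation fits to CellTiter-Glo luminescence (ATP content), read after 24 hour compound exposure at 37 C of 2500 LYMP2-021 lymphoblastoid cells/well; tetraoctylammonium bromide as positive control.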

[7] = Cell Viability - LYMP2-016 (AID 984)
Outline: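 Cells were seeded at 2500 per well and rested 5 hr before a 24 hr compound exposure at 37 C. Viability was then gauged as cellular ATP by luciferase luminescence, with AC50 values fitted to the Hill equation.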

[8] = Cell Viability - LYMP2-020 (AID 986)
Outline: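 Cytotoxicity in qHTS format: luminescent ATP readout from CellTiter-Glo after 24 h compound exposure at 37 C in complete medium. LYMP2-020 lymphoblastoid cells were seeded at 2500/well; concentration-response data fitted to the Hill equation for AC50.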

[9] = Cell Viability - LYMP1-002 - Assay at 40 hr (AID 994);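 further: 0% = DMSO only and full inhibition = 92 µM tetraoctylammonium bromide; nearly all actives have a fitted effect of over 60% in size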
Outline: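 Cytotoxicity was read as loss of cellular ATP (CellTiter-Glo luminescence) after 40 hr compound exposure at 37 C of 2500 LYMP1-002 lymphoblastoid cells per well. Concentration-response data were fitted with the standard Hill equation to give AC50.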

[10] = target: Retinoic acid receptor RXR-alpha (Homo sapiens) (UniProt P19793); experiment: qHTS assay for small molecule agonists of retinoid X receptor alpha signaling (AID 588544; calls by dose curve;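 further: 0% = DMSO basal wells and 100% = reference agonist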)
Sequence of Retinoic acid receptor RXR-alpha (Homo sapiens) (P19793 whole entry, looked up): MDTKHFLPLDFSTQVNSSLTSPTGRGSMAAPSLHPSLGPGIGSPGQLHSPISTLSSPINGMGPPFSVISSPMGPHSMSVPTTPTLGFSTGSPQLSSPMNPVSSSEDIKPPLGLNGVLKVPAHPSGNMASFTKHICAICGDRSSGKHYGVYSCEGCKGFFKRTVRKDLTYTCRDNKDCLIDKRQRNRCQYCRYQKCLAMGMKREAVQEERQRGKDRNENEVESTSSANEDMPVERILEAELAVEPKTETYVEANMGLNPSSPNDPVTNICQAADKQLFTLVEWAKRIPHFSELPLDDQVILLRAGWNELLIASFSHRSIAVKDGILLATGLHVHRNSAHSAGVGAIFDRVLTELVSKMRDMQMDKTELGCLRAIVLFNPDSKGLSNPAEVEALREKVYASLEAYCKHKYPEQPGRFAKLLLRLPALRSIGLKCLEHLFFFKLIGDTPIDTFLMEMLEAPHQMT

[11] = target: Retinoic acid receptor RXR-alpha (Homo sapiens) (UniProt P19793); experiment: qHTS assay for small molecule antagonists of retinoid X receptor alpha signaling (AID 588546; active means well fitted inhibition curve with a large enough effect in the signal ratio, with a control signal flat, not every such curve was filed as active; the % refers to the signal ratio;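 further: cells stimulated with 9-cis-retinoic acid as agonist; on the % scale 0 is the no-effect control and ±100 the full control effect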); details: HEK293T RXRa-UAS-bla, beta-lactamase ratio, antagonist mode
Outline: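 Beta-lactamase reporter inhibition, read as CCF4 fluorescence ratio (ex 405, em 460/530 nm) after 2 h at RT. HEK293T UAS-bla cells, 2500/well, were stimulated with 9-cis-RA at 500 or 100 nM final alongside test compound for 18 h at 37 C.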

[12] = qHTS assay for small molecule agonists of the antioxidant response element (ARE) signaling pathway measured by Nrf2-dependant transcriptional activity (AID 720636; active means well fitted curve in the direction sought with a large enough effect in the repeat runs; an effect the other way counts as inactive or inconclusive;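 further: HepG2 cells with an ARE-driven luciferase reporter; % of control where 0% means no effect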)
Outline: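 Reporter gene assay, HepG2 ARE-luc: 16 hr compound, 37 C, 5% CO2; read-out luciferase luminescence.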

[13] = qHTS assay for small molecule activators of the human pregnane X receptor (PXR) signaling pathway (AID 720659; call rule not given here; further: 0% is about no effect)
[14] = Cell Viability - HepG2 (AID 433; calls by dose curve;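 further: potency means the concentration at half of the fitted maximal effect; cells exposed to compound for 40 hours; potency for ATP loss meaning cytotoxicity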); details: qHTS
Outline: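 Read-out is luciferase-based quantitation of cellular ATP as a measure of viable HepG2 cells after 40 h treatment at 37 °C. Signal decrease is scaled between DMSO-only and 100 uM tamoxifen controls, with AC50 fitted by the Hill equation.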

[15] = Cell Viability - LYMP1-003 - Assay at 40 hr (AID 964); further: on the % scale 0 is the no-effect control and ±100 the full control effect; nearly all actives have a fitted effect of over 60% in size
Outline: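 Viability is taken as cellular ATP, read by CellTiter-Glo luminescence after 40 h of compound exposure at 37 C. Cells: human lymphoblastoid line LYMP1-003 at 2500/well; AC50 values derived by Hill-equation fitting of concentration-response data.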

[16] = Cell Viability - LYMP2-003 (AID 965);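 further: cells exposed to compounds for 24 h before reading; 0% = DMSO only and full effect = 92 µM tetraoctylammonium bromide; nearly all actives have a fitted effect of over 50% in size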
Outline: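 Seed 2500 lymphoblastoid cells/well; incubate 5 hr, 37 C; add compounds; incubate 24 hr, 37 C; add CellTiter-Glo, 30 min RT; read luminescence. AC50 from Hill fit.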

[17] = Cell Viability - LYMP2-006 (AID 978); further: on the % scale 0 is the no-effect control and ±100 the full control effect; nearly all actives have a fitted effect of over 60% in size
Outline: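 Cells are seeded at 2500 per well and rested 5 hr at 37 C. Compounds are added across a concentration series for 24 hr at 37 C, after which ATP is quantified by luciferase luminescence.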

[18] = Cell Viability - LYMP2-010 (AID 981)
Outline: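 CellTiter-Glo ATP luminescence measured cytotoxicity after 24 h compound exposure at 37 C. LYMP2-010 cells were seeded at 2500/well, with tetraoctylammonium bromide as control; concentration-response curves gave AC50 values by the Hill equation.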

[19] = Cell Viability - LYMP2-012 (AID 982)
[20] = Cell Viability - NIH 3T3 (AID 541); details: NIH 3T3 cell viability, qHTS; activity change, negative = cytotoxicity: at 92.2 µM (top of the series);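 further: cells exposed to compound for 40 hours; nearly all actives have a fitted effect of over 25% in size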; further: potency means the concentration at half of the fitted maximal effect;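 on activity change, negative = cytotoxicity: plate controls were DMSO alone for no effect and tamoxifen positive control for full effect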
Outline: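 Intracellular ATP (CellTiter-Glo luminescence, 20 min at room temperature) measured after 40 hr compound exposure at 37 °C of 1000 NIH 3T3 mouse fibroblasts/well in complete medium; AC50 derived by Hill-equation modelling of qHTS concentration-response curves.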

O=C(Cc1ccccc1)OCc1ccccc1
inactive: Potency [1] | Potency [2] | Potency [3] | Potency [4] | Potency [5] | Potency [6] | Potency [7] | Potency [8] | Potency [9] | outcome [10] | max response [11] -5.19% | Potency [12] | outcome [13]

O=[N+]([O-])c1ccccc1-c1ccccc1
inactive: Potency [14] > 92 µM | Potency [1] | Potency [2] | Potency [3] | Potency [15] | Potency [16] | Potency [4] | Potency [6] | Potency [17] | Potency [18] | Potency [19] | Potency [9] | outcome [10] | max response [11] 0.902% | outcome [13]

Clc1cc(Cl)c(Cl)c(Cl)c1
inactive: Potency [14] > 92 µM | Potency [20] | Potency [1] | Potency [3] | Potency [15] | Potency [16] | Potency [5] | Potency [6] | Potency [17] | Potency [18] | Potency [7] | Potency [8] | Potency [9] | max response [11] 14.2% | outcome [13]

Cc1cc(Cl)ccc1O
inactive: Potency [20] | Potency [1] | Potency [2] | Potency [3] | Potency [15] | Potency [16] | Potency [4] | Potency [5] | Potency [17] | Potency [18] | Potency [7] | Potency [8] | Potency [9] | outcome [10] | max response [11] -5.53% | Potency [12] | outcome [13]

ClCC(Cl)CCl
inactive: Potency [20] | Potency [1] | Potency [2] | Potency [3] | Potency [15] | Potency [16] | Potency [4] | Potency [5] | Potency [6] | Potency [17] | Potency [18] | Potency [19] | Potency [7] | Potency [8] | Potency [9] | outcome [10] | max response [11] 11.2% and -5.45% | Potency [12] | outcome [13]

CCOP(=S)(OCC)Oc1nc(Cl)c(Cl)cc1Cl
inactive: Potency [14] > 92 µM | Potency [1] | Potency [2] | Potency [3] | Potency [15] | Potency [16] | Potency [4] | Potency [5] | Potency [6] | Potency [17] | Potency [18] | Potency [8] | Potency [9] | outcome [10] | Potency [12]

Nc1ccc([N+](=O)[O-])cc1[N+](=O)[O-]
active: Potency [20] 10 µM | Potency [1] 20 µM
inactive: Potency [14] > 92 µM | Potency [2] | Potency [3] | Potency [15] | Potency [16] | Potency [4] | Potency [5] | Potency [6] | Potency [18] | Potency [19] | Potency [7] | Potency [8] | Potency [9] | Potency [12] | outcome [13]

CN(C)C(=O)Cl
inactive: Potency [14] > 92 µM | Potency [20] | Potency [1] | Potency [2] | Potency [3] | Potency [15] | Potency [16] | Potency [5] | Potency [6] | Potency [17] | Potency [18] | Potency [7] | Potency [8] | Potency [9] | outcome [10] | max response [11] 8.18% | Potency [12] | outcome [13]

C=CCc1cc(OC)c2c(c1)OCO2
inactive: Potency [20] | Potency [1] | Potency [2] | Potency [3] | Potency [15] | Potency [16] | Potency [4] | Potency [6] | Potency [17] | Potency [18] | Potency [19] | Potency [7] | Potency [8] | Potency [9] | outcome [10] | max response [11] 9.86% | outcome [13]

OCCCCO
inactive: Potency [14] > 92 µM | Potency [20] | Potency [1] | Potency [2] | Potency [15] | Potency [16] | Potency [4] | Potency [5] | Potency [6] | Potency [17] | Potency [18] | Potency [19] | Potency [7] | Potency [9] | outcome [10] | max response [11] -1.35% | Potency [12]
